Assay in all cases: PBM binding z-score (relative to random genomic background probes); higher = stronger binding; sequences stand for … in GC…GCGATTGACAGCGTAGAATGAAGG
The subject of assay [1] is RARb homodimer (NR concentration 270 nM). In short, it runs like this:
(§1)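 Antibodies against each partner of ligand-free nuclear receptor dimers (one per run) detected binding on custom Agilent 4×180K protein-binding microarrays after 1 h incubation. The double-stranded probes had 34-nt variable regions carrying direct-repeat seeds, single-nucleotide variants, half-site ablations and random human genomic background sequences. Binding z-scores, from regression-normalized fluorescence, use the random background probes as reference.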

Assay [2] relates to RARg:RXRa (NR concentration 270 nM, RXRa partner concentration 90 nM). An outline of the steps:
as §1

The test system of assay [3] is RARg homodimer (NR concentration 270 nM). An outline of the steps: as §1
In assay [4] the test system is RXRa DBDmut IVT, anti-RXR (DBD mutation: RXRa K156A/R161A, NR concentration 90 nM). An outline of the steps:
as §1

The test system of assay [5] is RXRa homodimer (NR concentration 180 nM). An outline of the steps:
as §1

For assay [6], the system named is THRa:RXRa (NR concentration 90 nM, RXRa partner concentration 90 nM). In short, it runs like this:
as §1

The test system of assay [7] is THRa homodimer (NR concentration 90 nM). In short, it runs like this:
as §1

For assay [8], the system named is VDR homodimer (NR concentration 270 nM). In short, it runs like this: as §1

With CAAACTAGGTCACAGGAAGGTCAAAGTCCGCATG, the PBM binding z-score in assay [1] worked out at 5.1; in assay [2], 7.79; in assay [3], 7; in assay [4] it was 2.17; in assay [5], 6.07; in assay [6], 4.36. In addition, the PBM binding z-score in assay [7] was 2.46; in assay [8], 3.1.
With ATCGAAAGGTAGTGAGGTGAGTATACAGAAAGGC, the PBM binding z-score in assay [1] was 0.406; in assay [2], 0.407; in assay [3], 0.62; in assay [4], -0.693; in assay [5] it was 0.164; in assay [6], 1.5. In addition, the values for the PBM binding z-score in assay [7] and in assay [8] were 0.917 and -0.237, respectively.
TCTAGTCGGTCACGGAGGTCACACACGACGGGTA: the PBM binding z-score worked out at 5.2 in assay [1]; 5.84 in assay [2]; 6.47 in assay [3]; 1.15 in assay [4]; 5.17 in assay [5]; 3.94 in assay [6]. In addition, the results for the PBM binding z-score in assay [7] and in assay [8] were 2.48 and 3.72, respectively.
As to CTCGAAAGGTCGTGCTCAGGTTAGTATACCAAAC, the PBM binding z-score in assay [1] is 3.37; in assay [2], 5.5; in assay [3] it was 4.17; in assay [4], 2.12; in assay [5], 5.47; in assay [6] it was 3.73. Also, the PBM binding z-score in assay [7] is 0.934; in assay [8] it was 1.3.
On to CTACCAAGGTGAACAAGGTCGATGATTACTATTC, for which the PBM binding z-score in assay [1] is 2.03; in assay [2], 1.58; in assay [3], 1.71; in assay [4], 0.696; in assay [5], 1.61; in assay [6], 2.89. Moreover, the PBM binding z-score came out at 1.41 in assay [7] and 0.758 in assay [8].
For ATCGAAAGGTCGTGAGGTGAGTAGACAGAAAGGC, the PBM binding z-score in assay [1] worked out at 2.99; in assay [2], 4.61; in assay [3] it was 3.94; in assay [4], 1.15; in assay [5], 5.39; in assay [6] it was 3.28. The PBM binding z-score in assay [7] amounted to 1.3; in assay [8] it was 0.659.
As to TAGCCTTGGTCATGGGCCAGTATACCACGCGAAC, the PBM binding z-score was 0.441 in assay [1]; 0.368 in assay [2]; 0.681 in assay [3]; -1.32 in assay [4]; 0.297 in assay [5]; -0.147 in assay [6]. Besides, the PBM binding z-score in assay [7] is -0.424; in assay [8] it was -0.715.

(Values after the supplement of paper PMC6555819.)
